Active and inactive are the calls of the source. How the source made its calls: active means hit-call score of the fitted dose curve at least 0.9, where 1 is the maximum; inactive means score below 0.9.

Consider seven molecules from PubChem BioAssay (EPA / NIEHS).

Common to all, as to details: mRNA level, 48 h; actives raise or lower the signal
Read-out in test [1]: Insulin-like growth factor-binding protein 1 (IGFBP1), IGFBP1 (gene 3484)
Description: LTEA_HepaRG_IGFBP1: Life Technologies and Expression Analysis (LTEA) Assay for Insulin-like growth factor-binding protein 1 (IGFBP1) using HepaRG (AID 2283508). A digest of the protocol: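 Read-out is qRT-PCR transcript level normalized to three housekeeping genes, fitted in both directions against 0.5% DMSO. Differentiated HepaRG cells received eight half-log concentrations (top 100 uM) in duplicate for 48 h in serum-free induction medium.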

Read-out in test [2]: Interleukin 6 (IL6), IL6 (gene 3569)
The test is described as follows: LTEA_HepaRG_IL6: Life Technologies and Expression Analysis (LTEA) Assay for Interleukin 6 (IL6) using HepaRG (AID 2283509). A digest of the protocol:
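Changes in IL6 mRNA, up or down relative to 0.5% DMSO controls, were derived from concentration-response curves in human HepaRG cells treated for 48 h at up to 100 uM, with ACTB, GAPDH and POLR2A as normalizers.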

Read-out in test [3]: Interleukin 6 Receptor (IL6R), IL6R (gene 3570)
Description: LTEA_HepaRG_IL6R: Life Technologies and Expression Analysis (LTEA) Assay for Interleukin 6 Receptor (IL6R) using HepaRG (AID 2283510). Put shortly:
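IL6R transcript level by qRT-PCR after 48 h chemical exposure (8-point, half-log, max 100 uM, 0.5% DMSO vehicle) of HepaRG cells in serum-free induction medium. Normalized to three housekeeping genes; curves fitted in both directions relative to DMSO.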

Read-out in test [4]: Potassium channel subfamily K member 1 (KCNK1), KCNK1 (gene 3775)
The test is described as follows: LTEA_HepaRG_KCNK1: Life Technologies and Expression Analysis (LTEA) Assay for Potassium channel subfamily K member 1 (KCNK1) using HepaRG (AID 2283511). A digest of the protocol: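 Human HepaRG cultures receive test chemicals for 48 h in 0.5% DMSO, top concentration 100 uM with half-log dilutions. Induction or suppression of KCNK1 mRNA relative to DMSO is derived by bidirectional fitting of qRT-PCR data.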

Read-out in test [5]: Keratin 19 (KRT19), KRT19 (gene 3880)
The test is described as follows: LTEA_HepaRG_KRT19: Life Technologies and Expression Analysis (LTEA) Assay for Keratin 19 (KRT19) using HepaRG (AID 2283512). Put shortly: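 KRT19 transcript measured by TaqMan qRT-PCR, referenced to three housekeeping genes, after HepaRG cells received test chemicals for 48 h. Eight half-log concentrations, top 100 uM, 0.5% DMSO vehicle; increases and decreases both fitted.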

Read-out in test [6]: JUN Transcription Factor, JUN (gene 3725)
The test is described as follows: LTEA_HepaRG_JUN: Life Technologies and Expression Analysis (LTEA) Assay for JUN Transcription Factor using HepaRG (AID 2283513). Put shortly:
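mRNA measured by TaqMan qRT-PCR after 48 h chemical exposure of HepaRG cultures; normalization to three housekeeping genes. Duplicate eight-point half-log curves from 100 uM in 0.5% DMSO; gain or loss fitted against DMSO baseline.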

Read-out in test [7]: MicroRNA 122 (MIR122), gene 406906
The test is described as follows: LTEA_HepaRG_MIR122: Life Technologies and Expression Analysis (LTEA) Assay for MicroRNA 122 (MIR122) using HepaRG (AID 2283516). Further: the transcript read is the microRNA miR-122. Put shortly: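 Expression measured by microfluidic qRT-PCR with three housekeeping genes for normalisation, after 48 h treatment of HepaRG cultures. Eight concentrations (top 100 uM, half-log steps, 0.5% DMSO vehicle) in duplicate; gain or loss fitted relative to vehicle.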

Read-out in test [8]: matrix metalloproteinase-10 (MMP10), MMP10 (gene 4319)
Description: LTEA_HepaRG_MMP10: Life Technologies and Expression Analysis (LTEA) Assay for matrix metalloproteinase-10 (MMP10) using HepaRG (AID 2283517). A digest of the protocol: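 In differentiated HepaRG cultures kept in 0.5% DMSO, test chemicals act for 48 h over an eight-point range with a top dose of 100 uM. Expression is then quantified by TaqMan RT-PCR against ACTB, GAPDH and POLR2A.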

Read-out in the next test: MYC, MYC (gene 4609)
The test is described as follows: LTEA_HepaRG_MYC: Life Technologies and Expression Analysis (LTEA) Assay for MYC using HepaRG (AID 2283518). A digest of the protocol:
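MYC transcript changes, up or down relative to 0.5% DMSO, from TaqMan qRT-PCR normalized to three housekeeping genes. Human HepaRG cultures received chemicals for 48 h at eight half-log concentrations up to 100 uM, in duplicate.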

Read-out in test [9]: matrix metalloproteinase-3 (MMP3), MMP3 (gene 4314)
Description: LTEA_HepaRG_MMP3: Life Technologies and Expression Analysis (LTEA) Assay for matrix metalloproteinase-3 (MMP3) using HepaRG (AID 2283519). Put shortly:
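Human liver HepaRG cultures received chemicals (top concentration 100 uM, 0.5% DMSO) for 48 h in duplicate. MMP3 mRNA induction or loss was then assessed via TaqMan qRT-PCR with housekeeping-gene normalisation.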

Read-out in test [10]: Paternally Expressed 10 (PEG10), PEG10 (gene 23089)
Description: LTEA_HepaRG_PEG10: Life Technologies and Expression Analysis (LTEA) Assay for Paternally Expressed 10 (PEG10) using HepaRG (AID 2283520).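 On AC50: PEG10 transcript by qRT-PCR normalised to ACTB GAPDH and POLR2A.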 A digest of the protocol: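 PEG10 transcript measured by Fluidigm qRT-PCR, normalized to three housekeeping genes, in HepaRG cells treated 48 h (highest 100 uM, half-log steps, 0.5% DMSO vehicle). Cells plated 48 h before switching to serum-free induction medium.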

Read-out in test [11]: Protein phosphatase 2A (PPP2R4), PTPA (gene 5524)
The test is described as follows: LTEA_HepaRG_PPP2R4: Life Technologies and Expression Analysis (LTEA) Assay for Protein phosphatase 2A (PPP2R4) using HepaRG (AID 2283522). A digest of the protocol:
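Expression was quantified by Fluidigm qRT-PCR normalised to three housekeeping genes after 48 h treatment. Human HepaRG cells received an 8-point series from 100 µM downward by half-logs, in duplicate with 0.5% DMSO vehicle and 1 mM phenobarbital as induction control.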

Read-out in test [12]: Phosphatase and tensin (PTEN), PTEN (gene 5728)
Description: LTEA_HepaRG_PTEN: Life Technologies and Expression Analysis (LTEA) Assay for Phosphatase and tensin (PTEN) using HepaRG (AID 2283523). Put shortly: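 Expression of PTEN is quantified in the human liver line HepaRG following two days of dosing (top concentration 100 uM, half-log dilutions, 0.5% DMSO). Values derive from bidirectional curve fitting relative to DMSO controls.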

Read-out in test [13]: solute carrier (SLC22A1), SLC22A1 (gene 6580)
Description: LTEA_HepaRG_SLC22A1: Life Technologies and Expression Analysis (LTEA) Assay for solute carrier (SLC22A1) using HepaRG (AID 2283524).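 On AC50: TaqMan qRT-PCR normalized to ACTB GAPDH and POLR2A housekeeping genes.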 A digest of the protocol:
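Transcript induction or suppression of SLC22A1 in human HepaRG cultures is scored after 48 h chemical treatment, with DMSO (0.5%) as baseline for bidirectional fitting. Concentrations span eight half-log points topping at 100 uM.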

Read-out in test [14]: Pyruvate Dehydrogenase Kinase 4 (PDK4), PDK4 (gene 5166)
The test is described as follows: LTEA_HepaRG_PDK4: Life Technologies and Expression Analysis (LTEA) Assay for Pyruvate Dehydrogenase Kinase 4 (PDK4) using HepaRG (AID 2283525). A digest of the protocol:
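Eight-point, half-log concentration series (max 100 uM, 0.5% DMSO) applied to differentiated HepaRG cells for 48 h in duplicate. Endpoint: PDK4 mRNA induction or repression by qRT-PCR against DMSO baseline.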

Read-out in test [15]: NAD(P)H dehydrogenase [quinone] 1 (NQO1), NQO1 (gene 1728)
Description: LTEA_HepaRG_NQO1: Life Technologies and Expression Analysis (LTEA) Assay for NAD(P)H dehydrogenase [quinone] 1 (NQO1) using HepaRG (AID 2283526). Put shortly:
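NQO1 transcript induction or loss measured by TaqMan qRT-PCR, referenced to three housekeeping genes and fitted bidirectionally against 0.5% DMSO. HepaRG cultures exposed 48 h, duplicate, eight-point half-log series, top 100 uM.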

Read-out in test [16]: Nuclear factor erythroid 2-related factor 2 (Homo sapiens) (UniProt Q16236)
The test is described as follows: LTEA_HepaRG_NFE2L2: Life Technologies and Expression Analysis (LTEA) Assay for Nuclear factor erythroid 2-related factor 2 (NFE2L2) Transcription Factor using HepaRG (AID 2283527).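 On outcome: TaqMan qRT-PCR transcript level normalised to ACTB GAPDH and POLR2A housekeeping genes.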 Put shortly:
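Human liver HepaRG line treated in duplicate for 48 h with an eight-point series topping at 100 uM. Gene expression of NFE2L2 by qRT-PCR, bidirectionally fitted against the vehicle control.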

Read-out in test [17]: Lipoprotein lipase (LPL), LPL (gene 4023)
The test is described as follows: LTEA_HepaRG_LPL: Life Technologies and Expression Analysis (LTEA) Assay for Lipoprotein lipase (LPL) using HepaRG (AID 2283515). Put shortly:
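Concentration-response testing used half-log steps from 100 uM in 0.5% DMSO on human HepaRG cells, 48 h, duplicate wells. Phenobarbital 1 mM served as induction control; LPL mRNA was normalized to ACTB, GAPDH, POLR2A.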

Read-out in test [18]: Nuclear factor NF-kappa-B p105 subunit (Homo sapiens) (UniProt P19838)
The test is described as follows: LTEA_HepaRG_NFKB1: Life Technologies and Expression Analysis (LTEA) Assay for Nuclear Factor Kappa B Subunit 1 (NFKB1) using HepaRG (AID 2283521).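 Further: TaqMan qRT-PCR transcript normalised to ACTB GAPDH and POLR2A housekeeping genes.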 A digest of the protocol:
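Differentiated human HepaRG cells in serum-free induction medium with 0.5% DMSO were exposed for 48 h to eight half-log concentrations, top 100 uM, in duplicate. NFKB1 mRNA measured by Fluidigm TaqMan qRT-PCR, normalised to ACTB, GAPDH and POLR2A; bidirectional fit versus DMSO.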

Nuclear factor erythroid 2-related factor 2 (Homo sapiens), sequence (Q16236 whole entry, looked up): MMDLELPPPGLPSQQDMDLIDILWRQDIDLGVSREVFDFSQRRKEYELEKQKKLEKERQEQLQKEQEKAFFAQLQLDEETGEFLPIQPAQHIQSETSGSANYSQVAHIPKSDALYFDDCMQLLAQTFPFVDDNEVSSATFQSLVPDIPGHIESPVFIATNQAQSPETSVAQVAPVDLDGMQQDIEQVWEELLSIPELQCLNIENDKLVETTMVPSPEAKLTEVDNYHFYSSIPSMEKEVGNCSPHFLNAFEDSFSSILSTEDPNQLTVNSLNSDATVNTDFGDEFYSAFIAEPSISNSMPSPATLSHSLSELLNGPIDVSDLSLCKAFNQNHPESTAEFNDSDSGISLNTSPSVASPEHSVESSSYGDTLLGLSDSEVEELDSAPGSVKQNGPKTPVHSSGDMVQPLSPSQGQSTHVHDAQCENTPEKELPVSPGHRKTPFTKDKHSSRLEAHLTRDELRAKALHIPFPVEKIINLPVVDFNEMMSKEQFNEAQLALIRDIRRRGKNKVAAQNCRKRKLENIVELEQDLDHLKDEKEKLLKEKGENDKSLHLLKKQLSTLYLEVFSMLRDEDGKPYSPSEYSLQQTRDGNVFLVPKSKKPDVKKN
Nuclear factor NF-kappa-B p105 subunit (Homo sapiens), sequence (P19838 whole entry, looked up): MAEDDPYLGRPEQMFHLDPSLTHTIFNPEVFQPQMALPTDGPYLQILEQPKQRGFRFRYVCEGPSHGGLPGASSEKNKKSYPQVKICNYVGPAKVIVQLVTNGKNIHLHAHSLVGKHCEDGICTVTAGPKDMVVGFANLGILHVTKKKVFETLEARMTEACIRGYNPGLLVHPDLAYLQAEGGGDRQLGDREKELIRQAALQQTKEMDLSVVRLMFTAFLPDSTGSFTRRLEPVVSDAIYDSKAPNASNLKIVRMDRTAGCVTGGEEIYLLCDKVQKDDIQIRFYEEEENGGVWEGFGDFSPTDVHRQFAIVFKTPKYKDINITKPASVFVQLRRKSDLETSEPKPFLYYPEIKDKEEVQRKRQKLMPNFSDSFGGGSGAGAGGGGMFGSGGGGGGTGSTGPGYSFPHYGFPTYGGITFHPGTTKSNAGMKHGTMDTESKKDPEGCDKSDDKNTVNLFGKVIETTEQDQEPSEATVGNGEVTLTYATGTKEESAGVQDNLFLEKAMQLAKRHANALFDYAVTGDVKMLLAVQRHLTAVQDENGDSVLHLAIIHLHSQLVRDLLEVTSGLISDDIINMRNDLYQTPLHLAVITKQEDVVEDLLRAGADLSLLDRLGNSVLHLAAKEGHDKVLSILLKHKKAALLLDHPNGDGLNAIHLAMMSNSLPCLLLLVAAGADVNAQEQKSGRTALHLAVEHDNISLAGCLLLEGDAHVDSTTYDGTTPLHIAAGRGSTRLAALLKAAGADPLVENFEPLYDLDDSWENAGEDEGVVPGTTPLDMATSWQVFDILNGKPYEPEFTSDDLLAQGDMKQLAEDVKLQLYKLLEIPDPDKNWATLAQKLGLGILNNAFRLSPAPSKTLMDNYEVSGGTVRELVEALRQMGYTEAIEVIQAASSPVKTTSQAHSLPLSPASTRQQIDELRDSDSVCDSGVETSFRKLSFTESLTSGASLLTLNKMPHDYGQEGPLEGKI

Usually AC50 stands for the midpoint of the concentration-response curve, whichever way the signal moves. As for `C#CCC1=C(C)C(OC(=O)C2C(C=C(C)C)C2(C)C)CC1=O` (stereo not given), the result in test [1], in test [2], in test [3], in [4], in [5] and in test [6] was inactive. Also, the outcome in [7] is “inactive”; in test [8] it was “inactive”; in the test with MYC, MYC (gene 4609), “inactive”; in test [10], “inactive”; in test [11], “inactive”; in test [12], “inactive”. The call in [15] and in [16] was inactive. The AC50 is 81.9 µM (active) in test [9], 74.1 µM (active) in [13] and 9.87 µM (active) in test [14].

As to `FC(F)C(F)(F)OCC(Cn1cncn1)c1ccc(Cl)cc1Cl` (stereo not given), the AC50 was 31.4 µM (active) in test [1]; 78.5 µM (active) in [2]; 66.8 µM (active) in test [4]; 59.2 µM (active) in test [7]; 49.8 µM (active) in test [8]; 37.3 µM (active) with MYC, MYC (gene 4609). Further, the AC50 in test [9] is 66.9 µM (active); in test [11] it was 90.4 µM (active); in test [13], 19.7 µM (active); in [14] it was 12 µM (active); in test [16], 73.7 µM (active). For the same molecule, the result in [3], in [5], in test [6], in [10], in test [12] and in test [15] was inactive.

For the molecule `COP(=O)(OC)C(O)C(Cl)(Cl)Cl` (stereo not given), the outcome in test [1], in test [2], in test [3], in test [4], in test [5] and in test [6] was inactive. Further, the outcome in test [17] was “inactive”; in [7], “inactive”; in test [8], “inactive”; with MYC, MYC (gene 4609), “inactive”; in test [9] it was “inactive”; in test [10], “inactive”. Besides, the result in test [11], in test [12], in [13], in [14], in [15] and in test [16] was inactive.

In the case of `CSc1nc(NC(C)C)nc(NC(C)C)n1`, the result in test [1], in test [2], in [3], in [4], in test [5] and in test [6] was inactive. Also, the outcome in test [8] is “inactive”; in the test with MYC, MYC (gene 4609), “inactive”; in test [9] it was “inactive”; in test [11], “inactive”; in test [12], “inactive”; in [14], “inactive”. For the same molecule, the call in test [15] and in test [16] was inactive. Also, the results for the AC50 in test [7], in [10] and in [13] were 50 µM (active), 22.5 µM (active) and 34.4 µM (active), respectively.

Consider `CC(C)=CC1C(C(=O)OCN2C(=O)C3=C(CCCC3)C2=O)C1(C)C` (stereo not given), for which the molecule was called inactive in test [1], in test [2], in test [3], in [4], in test [5] and in test [6]. In addition, the molecule was classed as inactive in test [7], in test [8], in test [9], in [10], in test [11] and in [12]. For the same molecule, the result in test [13], in [14], in test [15] and in test [16] was inactive.

With `CCCOc1nn(C(=O)NS(=O)(=O)c2ccccc2C(=O)OC)c(=O)n1C`, the molecule was called inactive in [1], in [2], in [3], in test [4], in [5] and in test [6]. In addition, the outcome in test [7] is “inactive”; in test [8], “inactive”; with MYC, MYC (gene 4609), “inactive”; in test [9], “inactive”; in test [10], “inactive”; in test [18], “inactive”. Moreover, the outcome in test [11], in [12], in [13], in test [14], in test [15] and in test [16] was inactive.

In the case of `CCCCOC(=O)c1ccccc1C(=O)O`, the result in test [1], in [2], in [3], in [4], in [5] and in test [6] was inactive. In addition, the outcome is “inactive” in test [7]; “inactive” in test [8]; “inactive” in the test with MYC, MYC (gene 4609); “inactive” in [9]; “inactive” in [10]; “inactive” in [11]. Moreover, the molecule was classed as inactive in test [12], in test [13], in [14], in test [15] and in test [16].
